Most compounds without a hit are left out; they make up all but 3% or so of the library.
HIF-2a block: blocks HIF-2a reporter activity. actives 0.72% (n = 360,000). inhibition, % at 18.8 µM. 786-0 RCC cells HIF-2a reporter, luciferase luminescence, overnight;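 active = inhibition of the luminescence signal of 40% or more relative to plate controls, in a single-dose primary screen at 18.75 µM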
Peg3 promoter: reduces Peg3 promoter-driven luciferase expression in HeLa; inhibition, % at 20 µM; HeLa PEG-Prom luciferase reporter, luminescence, overnight; actives 1.7% (n = 360,000);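 active = inhibition of at least 50% at 20 µM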
CF NFkB block: blocks PAF-induced NF-kB reporter in cystic fibrosis cells | AID 588850 | inhibition, % at 5 µM | actives 0.86% (n = 360,000) | KKLEB NF-kB-GFP reporter, GFP fluorescence overnight;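 active = at least 50% inhibition at 5 µM, scaled per plate between neutral and stimulator controls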;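 note: PAF is a Pseudomonas aeruginosa culture filtrate used as stimulus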
KKLEB cytotox: counter-screen for CF NF-kB inhibitors: cytotoxicity; KKLEB CF airway cells viability, ATPlite luminescence, overnight; stronger effect = lower value; cells stimulated with P. aeruginosa culture filtrate; activity change (cytotoxicity), % at 5 µM; actives 0.36% (n = 360,000);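 active = corrected activity change at or below -50% at 5 µM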
MITF TRPM1 inh: MITF TRPM1 promoter inhibition in SK-MEL-5 cells. SK-MEL-5 TRPM1 promoter luciferase, 24 h. inhibition, % at 12.5 µM. actives 0.83% (n = 330,000). AID 488899;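 active = mean inhibition across replicates of 60% or more, whatever share of single replicates reaches that level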
ABHD5-PLIN5 inh: ABHD5-PLIN5 protein interaction inhibition | Q00G26+Q8WTS1 | Split G. princeps luciferase complementation, luminescence, 4 h | inhibition, % at 4 µM | actives 0.78% (n = 360,000) | AID 602281;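 active = inhibition above the mean inhibition across every tested compound plus 3 SD, cut at about 22% in these data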
ABHD5-PLIN5 conf: ABHD5-PLIN5 interaction inhibition, confirmed; AID 651612; actives 67% (n = 2,200); shares compounds with ABHD5-PLIN5 inh; biochemical ABHD5-PLIN5 interaction, luminescence; inhibition, % at 4 µM; in the data active = inhibition above about 23%
HNF4 split-luc: active in HNF4 split-luciferase counter-screen for ABHD5-PLIN5 inhibitors; AID 651674; HNF4 dimerization, luminescence, biochemical; shares compounds with ABHD5-PLIN5 inh; inhibition, % at 4 µM; actives 77% (n = 2,200);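 active = mean inhibition across replicate wells exceeding the computed hit threshold, cut at about 13% in these data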;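 note: light from luciferase halves that rejoin when HNF4 fusion proteins dimerize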
Target sequence (P41235 whole entry, looked up, the tested form may be a part): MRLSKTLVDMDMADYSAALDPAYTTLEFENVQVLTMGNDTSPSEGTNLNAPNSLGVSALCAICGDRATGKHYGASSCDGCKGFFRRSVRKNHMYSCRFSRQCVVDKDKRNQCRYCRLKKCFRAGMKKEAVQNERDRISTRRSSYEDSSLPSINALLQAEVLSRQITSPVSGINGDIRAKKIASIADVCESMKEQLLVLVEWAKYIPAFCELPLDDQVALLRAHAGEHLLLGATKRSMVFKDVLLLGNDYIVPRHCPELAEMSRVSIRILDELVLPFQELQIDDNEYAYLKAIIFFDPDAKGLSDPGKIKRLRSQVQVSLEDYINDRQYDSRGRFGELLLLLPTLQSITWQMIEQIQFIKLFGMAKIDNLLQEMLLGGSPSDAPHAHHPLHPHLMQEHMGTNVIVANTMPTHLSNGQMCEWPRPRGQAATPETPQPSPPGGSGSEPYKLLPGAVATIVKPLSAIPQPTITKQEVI
Numbers stand for hits; – = inactive; · = not tested or not shown.

SMILES	HIF-2a block	Peg3 promoter	CF NFkB block	KKLEB cytotox	MITF TRPM1 inh	ABHD5-PLIN5 inh	ABHD5-PLIN5 conf	HNF4 split-luc
Cc1ccc(S(=O)(=O)N2CCN(C(=O)CCc3nc4ccccc4c(=O)[nH]3)CC2)c(C)c1	–	–	–	–	–	–	·	·
Cc1ccc(C(=O)Nc2nc3ccccc3c(=O)s2)cc1	–	–	–	–	–	29	–	–
CCc1cc(C(c2ccc(OC)c(OC)c2)N2CCOCC2)c(NC(=O)c2ccccc2)s1 (stereo not given)	–	–	–	–	–	33	99	86
O=C(/C=C/c1ccccc1)CC(=O)c1ccccc1	–	–	–	–	–	–	·	·
COc1ccc(-c2cc(=O)oc3cc(OC(C)C(=O)NCCCn4ccnc4)ccc23)cc1 (stereo not given)	–	–	–	–	–	–	·	·
N#CC1(NC(=O)COC(=O)Cc2c[nH]c3ccccc23)CCCCC1	–	–	–	–	·	–	·	·
Cc1ccc2c(CC(=O)Nc3ccc4nc(N5CCOCC5)sc4c3)coc2c1	–	–	–	–	·	–	·	·
CCC(CC)=N/N=C/c1c(O)n(CC)c2cc(C3=NNC(=O)CC3)ccc12	–	–	–	–	–	–	·	·
O=C1/C(=C\c2ccccc2)CN(C(=O)CCN2CCCCC2)C/C1=C/c1ccccc1	90	97	91	-54	109	98	103	108
Cc1ccccc1C[n+]1cccc2ccccc21	–	–	–	–	–	–	·	·
O=C1CN(c2ccccc2)C(=S)N1C(=O)c1ccc(Br)cc1	–	–	–	–	–	–	·	·
Cc1ccc(Nc2cc(C)nn2-c2nc(C)cc(C)n2)cc1	–	–	–	–	–	–	·	·
O=C(/C=C/c1ccc([N+](=O)[O-])cc1)c1ccco1	–	–	–	–	–	33.4	90.9	90.8
Cc1ccc(S(=O)(=O)N2CCOCC2)cc1NC(=O)CN1CCN(C)CC1	–	–	–	–	–	–	·	·
CC(C)CN(C(=O)COC(=O)C12CC3CC(CC(O)(C3)C1)C2)c1c(N)n(Cc2ccccc2)c(=O)[nH]c1=O	–	–	–	–	·	–	·	·
Cc1ccc(CNC(=O)CC(C)S(=O)(=O)c2ccc3c(c2)NC(=O)CS3)o1 (stereo not given)	–	–	–	–	–	38.1	–	21.9
O=S(=O)(Nc1ccc(Cl)cc1)c1ccc(N2CCOCC2)c(NC(=S)NCCN2CCOCC2)c1	–	–	–	–	–	30.6	–	48.4
CC(C)C(=O)N(c1cc2sc(=O)oc2c2ccccc12)S(=O)(=O)c1cccs1	–	–	–	–	–	68	–	75
COC(=O)[C@@]1(Cc2ccc(F)cc2)[C@H]2c3cc(C(=O)N(C)C)n(CCCNc4ncc(C(F)(F)F)cc4Cl)c3C[C@H]2CN1C(=O)c1ccccc1	–	·	·	·	·	24.9	–	–
CCOC(=O)c1c(-c2ccco2)csc1NC(=O)COC(=O)c1cnccn1	–	–	–	–	–	25	–	15
CCN(CC)c1ccc(/C=C2/SC(=O)N(C(C)C)C2=O)o1	–	–	–	–	–	93	73	109
O=C(/C=C/c1ccc(Br)cc1)c1ccc(NC(=O)c2ccco2)cc1	–	–	–	–	–	29.4	61.3	45.5
COC(=O)C(=Cc1ccc(-c2ccsc2C(=O)OC)o1)C(=O)OC	–	–	–	–	–	23.3	24.0	37.1
CC1=C(C)CS(=O)N(S(=O)(=O)c2ccc(Cl)cc2)C1 (stereo not given)	–	–	–	–	–	79.9	93.0	108.8
COc1cc(NC(=O)c2n[nH]c(=O)c3ccccc23)cc(OC)c1	–	–	–	–	–	–	·	·
SMILES	HIF-2a block	Peg3 promoter	CF NFkB block	KKLEB cytotox	MITF TRPM1 inh	ABHD5-PLIN5 inh	ABHD5-PLIN5 conf	HNF4 split-luc
O=C(Nc1ccc[n+](CC(=O)c2cccc3ccccc23)c1)c1ccccc1	–	–	–	–	–	24.0	–	–
COc1ccc(CCNC(=O)c2ccc3nc[nH]c3c2)cc1	–	–	–	–	–	–	·	·
CC(C)Oc1cccc(C(=O)C2CCCN(C(=O)c3ccc4c(c3)OCO4)C2)c1 (stereo not given)	–	–	–	–	–	–	·	·
O=C(CNC(=O)c1cccc(F)c1)NC1CC1	–	–	–	–	–	–	·	·
CC1CCCCC1NC(=O)C1CCC(CNS(=O)(=O)c2ccc3c(c2)C(C)(C)C(=O)N3C)CC1 (stereo not given)	–	–	–	–	·	–	·	·
O=C(Nc1ccc2c(c1)OCCO2)c1cc(F)c(F)cc1Cl	–	–	–	–	–	24	–	–
O=C(/C=C\c1ccc(-c2ccccc2)o1)c1ccccc1	–	80.4	–	–	–	38.0	67.5	90.3
NC(=O)c1cccc(-c2noc(-c3ccccc3F)n2)c1	–	–	–	–	–	–	·	·
N/C(=N\O)c1cn(Cc2ccccc2Cl)c2ccccc12	–	–	–	–	–	–	·	·
CC(=O)C1=C(S(=O)(=O)c2ccc(C)cc2)CS(=O)(=O)C1	–	–	–	–	–	29	99	110
O=C(CC(Nc1ccc(Cl)cc1Cl)C(=O)O)c1ccccc1 (stereo not given)	–	–	–	–	–	77.9	–	80.2
O=C(/C=C/c1ccccc1)c1ccc2ccccc2c1	–	77.5	–	–	–	52.9	76.0	62.5
CC1(C)Cc2cccc(OCC(=O)N3CCN(c4ccccc4)CC3)c2O1	–	–	–	–	–	82	–	–
O=C(/C=C/c1ccccc1)c1ccccc1	–	–	–	–	–	35.0	82.0	75.7
Oc1ccc[n+](CCCCC[n+]2cccc(O)c2)c1	–	–	–	–	–	–	·	·
CC1=NNC(=O)/C1=C\c1cn(-c2ccccc2)nc1-c1ccc(Cl)cc1	87.2	78.8	–	–	–	32.0	56.2	91.2
CN(C)CCCNC(=O)C[C@H]1C[C@H](C(=O)N2CCOCC2)[C@@]2(CCC3CCCC3)c3[nH]c4cc(-c5ccco5)ccc4c3CCN2C1=O	–	95.0	–	–	–	25.4	–	–
O=C1NC(=O)C2(CCC(C3CCCCC3)CC2)N1 (stereo not given)	–	–	–	–	–	–	·	·
O=C1/C(=C\c2ccc(Cl)c(Cl)c2)CN(C(=O)CCN2CCOCC2)C/C1=C/c1ccc(Cl)c(Cl)c1	94	98	90	-78	118	99	103	108
C[C@@H](NC(=O)[C@@H]1Cc2ccccc2CN1)C(=O)NCC1CCCO1 (stereo not given in full)	–	–	–	–	–	–	·	·

Screening results deposited in PubChem by several laboratories.
